Assay outcomes from PubChem.
An excerpt weighted towards active compounds, which were near 4.8% of everything screened.
HepG2 tox = counter-screen for TGF-b inhibitors: cytotoxicity in HepG2 cells | HepG2 CAGA-GFP viability, ATP luminescence, 18 h | Potency, µM (series often up to 46.1 µM), usual class: cytotoxic | actives 0.76% (n = 410,000) | AID 588856
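HepG2 CAGA-GFP cells (1000/well, DMEM with 1% FBS) received compound, then TGF-beta at 500 pg/mL final, and were incubated 18 hours at 37 degrees C. Viability was read by CellTiter-Glo luminescence. Media-only wells were set as complete cell-killing and DMSO as no toxicity.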
DRD3 antagonist = antagonists of human D3 dopamine receptor. P35462. D3R cells, DiscoveRx beta-arrestin luminescence, antagonist mode; stronger effect = lower value. max response, negative = inhibition, %. actives 2.5% (n = 360,000). AID 652054; in the data active means max response below about -50%; inconclusive means no clear call, values can overlap the other calls
Target sequence (P35462 whole entry, looked up): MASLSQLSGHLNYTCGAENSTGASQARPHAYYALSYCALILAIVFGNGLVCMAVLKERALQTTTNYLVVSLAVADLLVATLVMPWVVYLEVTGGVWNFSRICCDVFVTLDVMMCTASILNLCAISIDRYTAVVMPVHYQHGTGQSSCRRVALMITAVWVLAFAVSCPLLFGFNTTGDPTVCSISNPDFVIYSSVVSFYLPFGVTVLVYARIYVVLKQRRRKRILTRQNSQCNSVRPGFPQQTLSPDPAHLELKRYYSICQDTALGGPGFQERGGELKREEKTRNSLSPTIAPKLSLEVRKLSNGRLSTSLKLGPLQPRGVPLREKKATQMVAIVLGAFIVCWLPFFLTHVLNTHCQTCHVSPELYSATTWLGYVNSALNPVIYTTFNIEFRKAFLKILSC
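Cells plated overnight at 1500 cells/well, then exposed to library compounds with dopamine controls for 90 minutes at 37 degrees C. DiscoveRx reagent added for 30–60 minutes at room temperature; luminescence read, quantitative HTS format.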
ATXN2 expr inh = ATXN2 expression inhibition; HEK-293 ATXN2-luciferase reporter, luminescence, 24 h; Potency, µM (doses to about 57 µM), actives largely listed as inhibitors; actives 0.72% (n = 360,000); AID 1745845; further: nearly all actives have a fitted effect of over 55% in size
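qHTS (up to 57 uM final) was run with 24 h compound exposure of reporter cells at 37 °C. Each well was multiplexed: SteadyGlo luminescence measured ATXN2-luciferase expression after a fluorogenic Gly-Phe-AFC viability readout (25 uM final).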
TGFb inhibitor = TGF-b pathway inhibition; actives 1.2% (n = 410,000); HepG2 CAGA-GFP TGF-b/SMAD3 reporter, GFP fluorescence, 18 h; TGF-beta stimulated, 500 pg/mL final; Potency, µM (highest dose often 46.1 µM), actives largely listed as inhibitors; further: nearly all actives have a fitted effect of over 65% in size
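Per well, imaged GFP fluorescence of HEPG2 CAGA-GFP cells gives the signal; cells get compound, then TGF-beta (500 pg/mL final), 18 h at 37 degrees C; %Activity versus -TGF-beta and +DMSO controls.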
DRD3 agonist = D3 dopamine receptor (human) agonism; D3R DiscoveRx beta-arrestin cells, luminescence, 90 min; P35462; max activation, %; actives 0.58% (n = 410,000); in the data active means max activation above about 30%
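Cells at 1500/well, incubated overnight, then treated with pinned compounds (dopamine as control) for 90 min at 37 degrees C. DiscoveRx reagent added for 30 - 60 minutes at room temperature; luminescence read.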
ATXN viability = cell viability loss in ATXN counter-screen; S2 cells (HEK-293 line with an ATXN2-luciferase reporter) viability, CellTiter-Fluor protease fluorescence, 24 h; AID 651635; Potency, µM (doses to about 56.7 µM), most hits filed as cytotoxic; actives 0.49% (n = 400,000); further: nearly all actives have a fitted effect of over 40% in size
Each line names hits and unclear results; the compound was inactive in the other large screens. Unless noted, the call rests on the fitted dose curve; in most records, active means well fitted curve in the direction sought with a large enough effect; inconclusive means small, poorly fitted or top-dose-only effect, or another doubt; inactive means no such curve, though single readings can be large; an effect the other way counts as inactive or inconclusive.

CN(C)c1ccc(C2Nc3ccc4ccccc4c3C3=C2C(=O)CC(C)(C)C3)cc1Br (configuration not stated)	none (no result: HepG2 tox, DRD3 antagonist, TGFb inhibitor, DRD3 agonist, ATXN viability)
Cc1cccc(N=C2NN=C(c3c(C)[nH]c4ccccc34)CS2)c1	ATXN2 expr inh 28µM, ATXN viability inconclusive
CCC(C(=O)NC1CCCC1)N(C(=O)Cn1nnc(-c2ccc(C)o2)n1)c1cccc(OC)c1 (configuration not stated)	DRD3 agonist 36
CCN1CCN(Cc2ccc(NC(=O)c3ccc(C)c(NC(=O)c4nccn4C)c3)cc2C(F)(F)F)CC1	TGFb inhibitor inconclusive
CCCN(CCC)C(=O)C1CCN(c2cc(C)nc3c(-c4ccc(Cl)cc4)c(C)nn23)CC1	ATXN viability inconclusive (no result: DRD3 antagonist)
Nc1ccc(C(=O)c2cc3c(ccc4ccccc43)[nH]2)cc1	none (no result: HepG2 tox, DRD3 antagonist, TGFb inhibitor, DRD3 agonist, ATXN viability)
CC1(C)CC(=O)C2=C(C1)N(c1ccc(F)cc1)C(=O)NC2(C(F)(F)F)C(F)(F)F	none
O=C(Nc1ccc(Nc2ccncc2)cc1)c1ccc([N+](=O)[O-])cc1	HepG2 tox 18µM, TGFb inhibitor 18µM, ATXN viability inconclusive (no result: ATXN2 expr inh)
CC(=O)N1CCN(C(C)=O)C1c1ccccc1	TGFb inhibitor inconclusive
CN(C)c1ccc(/C=C2\C(=O)/C(=C\c3ccc(N(C)C)cc3)c3ccccc32)cc1	none (no result: DRD3 antagonist, ATXN2 expr inh, DRD3 agonist, ATXN viability)
S=C(NC1CCCCC1)N1CCN(C2CCCCC2)CC1	HepG2 tox 17.8µM, DRD3 antagonist inconclusive, TGFb inhibitor inconclusive
Cc1ccc(N/N=C(/Sc2nnnn2-c2ccccc2)C(=O)c2ccccc2)cc1	TGFb inhibitor inconclusive
COc1cc2c(cc1O)C(Cc1ccc(O)cc1)NCC2 (configuration not stated)	DRD3 antagonist -107
O=C(Nc1ccc(Cl)cc1Cl)c1cccc(N2C(=O)C=CC2=O)c1	DRD3 antagonist -85, ATXN2 expr inh inconclusive, TGFb inhibitor inconclusive
CCCc1cc(=O)oc2c3c(cc(OCC(=O)NCCN4CCOCC4)c12)OC(C)(C)CC3	DRD3 antagonist -56
C[C@H](/C=C/[C@H](C)C(C)(C)O)[C@H]1CC[C@H]2/C(=C/C=C3C[C@@H](O)C[C@H](O)C3)CCC[C@]12C	ATXN viability inconclusive (no result: HepG2 tox, DRD3 antagonist, ATXN2 expr inh, TGFb inhibitor)
CCC[C@@H](CN1CCC[C@H]1CN1C(N)=NC[C@@H]1Cc1ccccc1)N1C[C@@H](Cc2ccccc2)N(CCc2ccc(Cl)c(Cl)c2)C1=N	DRD3 antagonist -87
CCCCCn1c2c(c(=N)c3ccccc31)CCC2	ATXN2 expr inh inconclusive, TGFb inhibitor inconclusive
CC1CCC2C(=O)N(c3ccc(NC4CCN(Cc5ccccc5)CC4)c([N+](=O)[O-])c3)C(=O)C2C1 (configuration not stated)	DRD3 antagonist -50, ATXN viability inconclusive (no result: ATXN2 expr inh)
COc1ccccc1CNC(=O)CCc1c(C)c2cc3c(C)coc3cc2oc1=O	none (no result: DRD3 antagonist)
CN(C)CCO/N=C(\c1ccc(Br)cc1)c1cccnc1	DRD3 antagonist inconclusive
Cc1ncc2c(c1CNC(=O)c1ccc3c(c1)OCO3)CCN(C(=O)/C=C/c1ccccc1Cl)C2	none (no result: HepG2 tox, DRD3 antagonist, ATXN2 expr inh, TGFb inhibitor, DRD3 agonist)
Cc1cccc(C(=O)Nc2ccc3nc(SCC(=O)N4CCCC4)sc3c2)c1	none (no result: DRD3 antagonist, ATXN2 expr inh, ATXN viability)
CC(C)Nc1nc(NC(C)C)nc(N(C)N)n1	DRD3 antagonist -53
O=C(Nc1ccncc1)c1cc(-c2cccc(Br)c2)nc2ccccc12	ATXN2 expr inh inconclusive, DRD3 agonist 31, ATXN viability inconclusive
O=C(C1CCCCC1)N(Cc1ccccc1)c1ccccn1	none
CSc1cccc(NC(=S)N(CCC(C)C)C2CCN(C(C)C)CC2)c1	DRD3 antagonist -85, TGFb inhibitor inconclusive, ATXN viability inconclusive
Cc1ccc(CN2CCN(Cc3ccc(C)s3)CC2CCO)cc1 (configuration not stated)	DRD3 antagonist -95.7
COc1ccc(C(=O)Nc2ccc3c(c2)C(=O)c2ccccc2C3=O)cc1OC	none
O=C(Nc1cccc(F)c1)NC1CCN(Cc2ccccc2)CC1	DRD3 antagonist -82, ATXN viability inconclusive (no result: ATXN2 expr inh)
